Compounds without any hit were thinned out: in the full panel of roughly 83,000, 20% have a hit.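 Single-concentration screen, 48 h exposure, 96-well plates. Endpoint: percent growth. Below 10 = active.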 Active and inactive are the calls of the source.
The compounds below were run on SF-539 CNS (assay: NCI-60 one-dose screen, 48 h (100 = growth as untreated, 0 = no growth, -100 = all killed)). Conditions: 10 µM.

| Structure (SMILES) | growth |
| --- | --- |
| O=C1CC(c2cccc(-c3cccnc3)c2)=Nc2ccc(Br)cc2N1 | 55.7% (inactive) |
| CCCOCC(O)CNCCN (centres undefined) | 93.2% (inactive) |
| COc1ccc(C2C=C(c3ccc(Cl)c(Cl)c3)N=C3SC(C)=CN32)cc1 (centres undefined) | 95.7% (inactive) |
| COC(=O)c1cnc2c(c1)Oc1ccccc1-c1ccnn1-2 | 97% (inactive) |
| CCCCC(CC#N)(CCC)CCC | 100% (inactive) |
| COc1cc(OC)cc(N2CCN(C(=O)Nc3nc4cc(F)ccc4nc3OC)CC2)c1 | -12.2% (active) |
| CCOC(=O)Nc1ccc2c(c1)C(=O)N(CC)c1ccccc1O2 | 4.79% (active) |
| C=C[C@]1(C)C=C2C(=O)[C@@]3(O)OC(=O)[C@@]4(CCCC(C)(C)[C@H]34)[C@@]2(O)CC1 | -97.6% (active) |
| Cc1ccc2c3c(cccc13)-c1ccccc1C2=O | 97.2% (inactive) |
| CCN(CC)CCn1c(=N)n(CC(O)c2ccc(Cl)c(Cl)c2)c2ccccc21 (centres undefined) | 42.4% (inactive) |
| COc1cc(Nc2ccnc(N3CCN(c4ccnc5cc(Cl)ccc45)CC3)n2)cc(OC)c1 | -22.1% (active) |
| O=C1CC[C@@H](C(=O)N[C@H]2CSSC[C@@H](C(=O)NCCc3ccccc3)NC(=O)[C@H](Cc3ccccc3)NC(=O)[C@@H]3CCCN3C(=O)[C@@H]3CCCN3C2=O)N1 | 94.2% (inactive) |
| COc1cc(C(c2c[nH]c3ccccc23)N2CCCC2)ccc1OCc1ccccc1 (centres undefined) | 4.28% (active) |
| Cc1ccc(/C=C2\CN(Cc3cn(CCNc4ccnc5cc(Cl)ccc45)nn3)C/C(=C\c3ccc(C)cc3)C2=O)cc1 | -51.9% (active) |
